Assay outcomes as filed in PubChem BioAssay.
Most compounds without a hit are left out; they make up all but 7.3% or so of the library.
FLuc counter: qHTS profiling assay for firefly luciferase inhibitor/activator using purifed enzyme and Km concentrations of substrates (counterscreen for miR-21 project); 6.9% of 360,000 active; purified FLuc, Km substrates, luminescence inhibition; AID 588342, 2011; Potency, µM (top dose mostly 57.5 µM), inactives show at the highest dose activity change, negative = inhibition, hits mostly inhibitors; Luciferin 4-monooxygenase (Photinus pyralis), P08659;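 note: plate controls were vehicle for no effect and reference inhibitor for full effect; nearly all actives have a fitted effect of over 55% in size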
Target sequence (P08659 whole entry, looked up): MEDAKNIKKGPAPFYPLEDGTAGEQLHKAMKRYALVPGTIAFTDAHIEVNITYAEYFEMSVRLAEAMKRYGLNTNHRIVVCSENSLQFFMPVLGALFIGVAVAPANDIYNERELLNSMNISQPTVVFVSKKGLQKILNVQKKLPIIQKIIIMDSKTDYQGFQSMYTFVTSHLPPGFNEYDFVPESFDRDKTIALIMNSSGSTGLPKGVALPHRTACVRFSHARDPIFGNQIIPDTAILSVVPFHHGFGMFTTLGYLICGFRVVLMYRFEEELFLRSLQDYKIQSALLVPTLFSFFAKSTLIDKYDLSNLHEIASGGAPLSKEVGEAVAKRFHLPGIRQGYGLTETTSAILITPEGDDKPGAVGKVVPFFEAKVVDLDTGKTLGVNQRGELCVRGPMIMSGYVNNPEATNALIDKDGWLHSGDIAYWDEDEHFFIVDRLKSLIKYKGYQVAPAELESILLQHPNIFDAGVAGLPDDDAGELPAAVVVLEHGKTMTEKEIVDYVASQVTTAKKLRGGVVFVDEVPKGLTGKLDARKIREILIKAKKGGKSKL
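Biochemical qHTS of compounds, final roughly 60 µM downward over six points, against 10 nM purified firefly luciferase using Km concentrations of substrates (10 uM D-luciferin, 10 uM ATP) in Tris acetate pH 7.5 buffer; luminescence output.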
SMN2 splice up: qHTS Assay for Enhancers of SMN2 Splice Variant Expression | 2.8% of 210,000 active | Potency, µM (doses to about 46.1 µM), without a hit: top-dose activity change, positive = activation, actives largely listed as activators | AID 1458, 2008 | HEK293 SMN2-luciferase splicing reporter, luminescence, 30-36 h; note: % of control where 0% means no effect; nearly all actives have a fitted effect of over 55% in size
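HEK293 cells carry an SMN2 minigene-luciferase reporter in which exon 7 inclusion puts luciferase in frame. Cells were seeded at 2000 cells/well, attached for 10-12 hours, then exposed to compounds for 30-36 hours at 37C before ONE-Glo luminescence.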
Rab9 promoter act: qHTS Assay for Rab9 Promoter Activators | 2.8% of 320,000 active | Potency, µM (highest dose often 9.22 µM), for inactives: at the top dose activation, negative = inhibition, most hits filed as activators | Huh7 Rab9 promoter-luciferase reporter, luminescence, 24 h | AID 485297, 2010; note: % of control where 0% means no effect; nearly all actives have a fitted effect of over 60% in size
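Rab9 promoter-driven luciferase in stably transfected Huh7 cells; 1500 cells/well rested 2 h, exposed to compound in DMSO for 24 h at 37 °C, 5% CO2. Luminescence read 10 min after adding luciferase reagent at ambient temperature.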
p53 reactivator: qHTS assay for re-activators of p53 using a Luc reporter; H1299 p53-A138V BP100-luciferase reporter, luminescence, 24 h; Potency, µM (doses to about 92.2 µM), for the others: at the highest dose activity change, positive = activation, hits mostly activators; 0.063% of 320,000 active; note: % of control where 0% means no effect; nearly all actives have a fitted effect of over 45% in size
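p53-null H1299 cells stably carrying temperature-sensitive p53-A138V and a BP100-luciferase reporter were pinned with compounds (4-point, 1:5 series) and held 24 hrs at 37 deg C. Luminescence was read 10 min after detection reagent.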
ELG1 genotoxic: qHTS screen for small molecules that induce genotoxicity in human embryonic kidney (HEK293T) cells expressing luciferase-tagged ELG1; HEK293T ELG1-luciferase reporter, luminescence, 16 h; Potency, µM (doses to about 46 µM), for the others: top-dose activity change, positive = activation, usual class: activators; 1.3% of 330,000 active; AID 504466, 2011; note: % of control where 0% means no effect; nearly all actives have a fitted effect of over 60% in size
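Genotoxicity was scored as increased ELG1-luciferase reporter signal, measured by ONE-Glo luminescence (30 min, room temperature). Compound or vehicle exposure of the HEK293T reporter cells lasted 16 hr at 37°C.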
NPC1 promoter act: qHTS Assay for NPC1 Promoter Activators. Huh7 NPC1 promoter luciferase reporter, 24 h. Potency, µM (series often up to 9.22 µM), inactives show at the top dose activation, actives largely listed as activators. 2.4% of 320,000 active. AID 485313, 2010; note: % of control where 0% means no effect; nearly all actives have a fitted effect of over 60% in size
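Huh7 cells stably carrying NPC1 promoter–luciferase, plated in Opti-MEM with 10% FBS for 2 h, were exposed to compound in DMSO for 24 h at 37 °C; luciferase reagent was added for 10 min and luminescence read.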
* marks the source's active call; other numbers are inactive results. Calls come from the whole dose curve; as a rule, active = well fitted curve in the direction sought with a large enough effect; inconclusive = small, poorly fitted or top-dose-only effect, or another doubt; inactive = no such curve, though single readings can be large; an effect the other way counts as inactive or inconclusive. Potency is the fitted concentration of half-maximal effect.

Screening Cc1ccc(C)c(NC(=O)CN(C)C(=O)C2CCN(C(=O)Nc3ccccc3)CC2)c1 returned FLuc counter -1.7%, Rab9 promoter act 2.9%, p53 reactivator 2.7%, ELG1 genotoxic 6.2% and NPC1 promoter act 1.7%.
For O=C1SC(SCc2ccccc2)=N/C1=C\c1ccc(C(=O)O)cc1 the results were FLuc counter 23.9µM*, Rab9 promoter act -2.5%, p53 reactivator 4.9%, ELG1 genotoxic -0.1% and NPC1 promoter act -2.4%.
`Cc1ccccc1OC(=O)CSc1nnc(-c2ccc3c(c2)OCO3)o1` gave FLuc counter -3.8%.
For Cc1ccc(S(=O)(=O)Nc2cc3c(cc2NCc2ccccc2)n(C)c(=O)n3C)c(C)c1 the results were FLuc counter inconclusive and SMN2 splice up 10µM*.
Screening Cc1ccc(NC(=O)c2ccc(OC(=O)c3ccco3)cc2)cc1 returned FLuc counter -10.6%, SMN2 splice up 12.6µM*, Rab9 promoter act 2.82µM*, p53 reactivator inconclusive, ELG1 genotoxic 8.2µM* and NPC1 promoter act 2µM*.
For COc1cc(C(=O)NCC(=O)OCc2ccc(F)cc2)cc(OC)c1OC the results were p53 reactivator -1.5% and ELG1 genotoxic -0.2%.
Screening Cc1ccn2cc(C(=O)NCc3ccco3)nc2c1 returned FLuc counter -12.0%, SMN2 splice up 15.1%, Rab9 promoter act 13.7%, p53 reactivator 21.7%, ELG1 genotoxic 11.3% and NPC1 promoter act 6.5%.
`CCCC(=O)Nc1nnc(CCc2ccccc2)s1` gave FLuc counter -5.1%, Rab9 promoter act 4.9%, p53 reactivator -8.5%, ELG1 genotoxic -2.6% and NPC1 promoter act 4.0%.
`CN(C(=O)c1cccc(NC(=O)Cc2ccccc2)c1)c1ccccc1` gave FLuc counter -2.8%, Rab9 promoter act 7.0%, p53 reactivator 1.6%, ELG1 genotoxic -6.9% and NPC1 promoter act 1.8%.
Clc1cccc(-c2cc3nc4c(c(N5CCNCC5)n3n2)CCCC4)c1 was read as FLuc counter inconclusive, SMN2 splice up -124.9%, Rab9 promoter act 1.5%, p53 reactivator 17.6%, ELG1 genotoxic 1.4% and NPC1 promoter act -9.0%.
c1csc(-c2ccn[nH]2)c1 was read as FLuc counter -15.5%, Rab9 promoter act 1.7%, p53 reactivator 23.4%, ELG1 genotoxic 3.6% and NPC1 promoter act -0.4%.
Screening Cc1sc(NC(=O)c2cccc(N3C(=O)CCC3=O)c2)nc1-c1ccccc1 returned FLuc counter 4.78µM*, Rab9 promoter act 0.2%, p53 reactivator 0.7%, ELG1 genotoxic 4.3% and NPC1 promoter act 12.0%.
Cc1cc2nccc(-c3ccccn3)n2n1 was read as FLuc counter -2.6%, SMN2 splice up -0.4%, Rab9 promoter act -0.6%, p53 reactivator 4.6%, ELG1 genotoxic 2.4% and NPC1 promoter act -2.9%.
O=C(/C=C/c1ccc(Cl)cc1)NC(=S)Nc1ccc(C(=O)O)cc1 was read as FLuc counter -18.9%, Rab9 promoter act -2.7%, p53 reactivator -4.6%, ELG1 genotoxic 4.6% and NPC1 promoter act -3.9%.
For CCOc1cccc(-c2nc3ccccc3c(=O)o2)c1 the results were FLuc counter 5.36µM* and SMN2 splice up inconclusive.
Cc1cc(/C=N/Nc2nc(N)ncc2[N+](=O)[O-])c(C)n1-c1ccccc1F was read as FLuc counter 0.0478µM*, Rab9 promoter act -16.6%, p53 reactivator -10.2%, ELG1 genotoxic inconclusive and NPC1 promoter act inconclusive.
